Results: the supplement of paper PMC9262897, “Low-cost anti-mycobacterial drug discovery using engineered E. coli” (Nature Communications, 2022)
Structures can show the parent of a compound that is named as a salt. ± gives the standard deviation of the averaged measurements.

Test system: E. coli TESEC Mtb Alr
Assay: growth (OD600 after 10 h); higher = more growth (less inhibition)
Settings: compound 0.1 mM
Method: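 TESEC Mtb Alr E. coli, or the Alr+ wild-type control, in 384-well plates with Prestwick library compounds at 0.1 mM and 1% DMSO, across arabinose induction levels of 1E3 to 1E7 nM. Growth is read as OD600 after 10 h at 37 °C in triplicate biological replicates.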

[1] = arabinose 1000 nM, raw OD600 reference: median of DMSO wells 0.294, cell-free background 0.041
[2] = arabinose 10000 nM, raw OD600 reference: median of DMSO wells 0.264, cell-free background 0.041
[3] = arabinose 100000 nM, raw OD600 reference: median of DMSO wells 0.201, cell-free background 0.041
[4] = arabinose 1000000 nM, raw OD600 reference: median of DMSO wells 0.193, cell-free background 0.041
[5] = arabinose 10000000 nM, raw OD600 reference: median of DMSO wells 0.146, cell-free background 0.041

| Compound | growth [1] | growth [2] | growth [3] | growth [4] | growth [5] |
| --- | --- | --- | --- | --- | --- |
| NCC1(CC(=O)O)CCCCC1 [Gabapentin] | 0.324 ± 0.013 | 0.281 ± 0.011 | 0.215 ± 0.021 | 0.184 ± 0.003 | 0.156 ± 0.0041 |
| C[C@]12CC[C@H](O)C[C@H]1CC[C@@H]1[C@@H]2CC[C@]2(C)[C@@H](C3=CC(=O)OC3)CC[C@]12O [Digitoxigenin] | 0.197 ± 0.0049 | 0.251 ± 0.0094 | 0.117 ± 0.0044 | 0.0923 ± 0.0033 | 0.126 ± 0.0021 |
| CN1C[C@H](CNC(=O)OCc2ccccc2)C[C@@H]2c3cccc4c3c(cn4C)C[C@H]21 [Metergoline] | 0.0429 ± 0.0039 | 0.04017 ± 0.00032 | 0.0428 ± 0.00093 | 0.0401 ± 0.00017 | 0.0432 ± 0.0024 |
| c1ccc2c(c1)Nc1ccccc1S2 [Phenothiazine] | 0.215 ± 0.0099 | 0.265 ± 0.011 | 0.209 ± 0.015 | 0.198 ± 0.013 | 0.201 ± 0.0046 |
| O=c1[nH]oc2c1CCNC2 [THIP Hydrochloride] | 0.316 ± 0.0096 | 0.266 ± 0.0055 | 0.2 ± 0.019 | 0.194 ± 0.014 | 0.136 ± 0.0034 |
| C[C@@H]1CN([C@H]2CC[C@](C#N)(c3ccc(F)cc3)CC2)CC[C@]1(C(=O)O)c1ccccc1 [Levocabastine hydrochloride] | 0.274 ± 0.0041 | 0.271 ± 0.017 | 0.171 ± 0.011 | 0.154 ± 0.0044 | 0.154 ± 0.0047 |
| Clc1ccc(C(OCCN2CCCCC2)c2ccccc2)cc1 (stereo not given) [Cloperastine hydrochloride] | 0.232 ± 0.0029 | 0.2462 ± 0.0014 | 0.174 ± 0.0052 | 0.0487 ± 0.0015 | 0.0546 ± 0.00059 |
| CN1[C@@H]2CC[C@H]1C[C@@H](OC(=O)C(CO)c1ccccc1)C2 (stereo not given in full) [Atropine sulfate monohydrate] | 0.299 ± 0.0088 | 0.25 ± 0.0043 | 0.253 ± 0.012 | 0.182 ± 0.0059 | 0.149 ± 0.011 |
